From PubChem BioAssay (NCATS)
Records with an inconclusive call do not appear. The source made the active and inactive calls. Calls come from the whole dose curve; as a rule, active = well fitted inhibition curve with a large enough effect; inconclusive = small, poorly fitted or top-dose-only effect; inactive = flat fitted curve, though single readings scatter.

What was measured:
Experiment in all cases: qHTS profiling for inhibitors of Plasmodium falciparum proliferation (AID 504749); note: nearly all actives have a fitted effect of over 60% in size
CP256 = settings: P. falciparum in erythrocytes, SYBR Green DNA, 72 h; series mostly up to 12.8 µM
Outline: (§1)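 SYBR Green fluorescence (ex 485 nm, em 535 nm) reports parasite DNA after 72 h compound exposure of infected red cells at 0.3% parasitemia, 2.5% hematocrit; signal normalized to 0.29 uM artemisinin and vehicle wells.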

CP260 = settings: P. falciparum in erythrocytes, SYBR Green DNA, 72 h; series mostly up to 12.8 µM
Outline: as §1

CP262 = settings: P. falciparum in erythrocytes, SYBR Green DNA, 72 h; series mostly up to 12.8 µM
Outline: as §1

CP265 = settings: P. falciparum in erythrocytes, SYBR Green DNA, 72 h; series mostly up to 12.8 µM
Outline: as §1

CP266 = settings: P. falciparum in erythrocytes, SYBR Green DNA, 72 h; series mostly up to 28.7 µM
Outline: as §1

CP268 = settings: P. falciparum in erythrocytes, SYBR Green DNA, 72 h; series mostly up to 12.8 µM
Outline: as §1

CP269 = settings: P. falciparum in erythrocytes, SYBR Green DNA, 72 h; series mostly up to 12.8 µM
Outline: as §1

CP286 = settings: P. falciparum in erythrocytes, SYBR Green DNA, 72 h; series mostly up to 12.8 µM
Outline: as §1

CP291 = settings: P. falciparum in erythrocytes, SYBR Green DNA, 72 h; series mostly up to 12.8 µM
Outline: as §1

CP297 = settings: P. falciparum in erythrocytes, SYBR Green DNA, 72 h; series mostly up to 12.8 µM
Outline: as §1

CP305 = settings: P. falciparum in erythrocytes, SYBR Green DNA, 72 h; series mostly up to 12.8 µM
Outline: as §1

CP315 = settings: P. falciparum in erythrocytes, SYBR Green DNA, 72 h; series mostly up to 12.8 µM
Outline: as §1

CP325 = settings: P. falciparum in erythrocytes, SYBR Green DNA, 72 h; series mostly up to 12.8 µM
Outline: as §1

CP329 = settings: P. falciparum in erythrocytes, SYBR Green DNA, 72 h; series mostly up to 12.8 µM
Outline: as §1

CP335 = settings: P. falciparum in erythrocytes, SYBR Green DNA, 72 h; series mostly up to 12.8 µM
Outline: as §1

DFO2036 = settings: P. falciparum in erythrocytes, SYBR Green DNA, 72 h; series mostly up to 12.8 µM
Outline: as §1

DIV14 = settings: P. falciparum in erythrocytes, SYBR Green DNA, 72 h; series mostly up to 12.8 µM
Outline: as §1

DIV17 = settings: P. falciparum in erythrocytes, SYBR Green DNA, 72 h; series mostly up to 12.8 µM
Outline: as §1

DIV30 = settings: P. falciparum in erythrocytes, SYBR Green DNA, 72 h; series mostly up to 12.8 µM
Outline: as §1

Dd2 = settings: P. falciparum in erythrocytes, SYBR Green DNA, 72 h; series mostly up to 12.8 µM
Outline: as §1

ECU = settings: P. falciparum in erythrocytes, SYBR Green DNA, 72 h; series mostly up to 12.8 µM
Outline: as §1

FAB9 = settings: P. falciparum in erythrocytes, SYBR Green DNA, 72 h; series mostly up to 12.8 µM
Outline: as §1

GB4 = settings: P. falciparum in erythrocytes, SYBR Green DNA, 72 h; series mostly up to 12.8 µM
Outline: as §1

HB3 = settings: P. falciparum in erythrocytes, SYBR Green DNA, 72 h; series mostly up to 12.8 µM
Outline: as §1

ICS = settings: P. falciparum in erythrocytes, SYBR Green DNA, 72 h; series mostly up to 12.8 µM
Outline: as §1

JCK = settings: P. falciparum in erythrocytes, SYBR Green DNA, 72 h; series mostly up to 12.8 µM
Outline: as §1

N140 = settings: P. falciparum in erythrocytes, SYBR Green DNA, 72 h; series mostly up to 12.8 µM
Outline: as §1

P93_24 = settings: P. falciparum in erythrocytes, SYBR Green DNA, 72 h; series mostly up to 12.8 µM
Outline: as §1

P94_40 = settings: P. falciparum in erythrocytes, SYBR Green DNA, 72 h; series mostly up to 12.8 µM
Outline: as §1

PAD = settings: P. falciparum in erythrocytes, SYBR Green DNA, 72 h; series mostly up to 12.8 µM
Outline: as §1

PC15 = settings: P. falciparum in erythrocytes, SYBR Green DNA, 72 h; series mostly up to 12.8 µM
Outline: as §1

PC26 = settings: P. falciparum in erythrocytes, SYBR Green DNA, 72 h; series mostly up to 12.8 µM
Outline: as §1

PC49 = settings: P. falciparum in erythrocytes, SYBR Green DNA, 72 h; series mostly up to 12.8 µM
Outline: as §1

SC27B = settings: P. falciparum in erythrocytes, SYBR Green DNA, 72 h; series mostly up to 12.8 µM
Outline: as §1

TAB109 = settings: P. falciparum in erythrocytes, SYBR Green DNA, 72 h; series mostly up to 12.8 µM
Outline: as §1

TAB113 = settings: P. falciparum in erythrocytes, SYBR Green DNA, 72 h; series mostly up to 12.8 µM
Outline: as §1

TAB165 = settings: P. falciparum in erythrocytes, SYBR Green DNA, 72 h; series mostly up to 12.8 µM
Outline: as §1

W2 = settings: P. falciparum in erythrocytes, SYBR Green DNA, 72 h; series mostly up to 12.8 µM
Outline: as §1

Measured: Potency

CN[C@@H](CC(C)C)C(=O)N[C@@H]1C(=O)N[C@H](CC(N)=O)C(=O)N[C@@H]2C(=O)N[C@H]3C(=O)N[C@H](C(=O)N[C@H](C(=O)O)c4cc(O)cc(O)c4-c4cc3ccc4O)[C@H](O)c3ccc(c(Cl)c3)Oc3cc2cc(c3O[C@H]2O[C@@H](CO)[C@@H](O)[C@@H](O)[C@@H]2O[C@@H]2C[C@](C)(N)[C@H](O)[C@H](C)O2)Oc2ccc(cc2Cl)[C@@H]1O
inactive: all assays above
